Compounds without any hit were thinned out: in the full panel of roughly 83,000, 20% have a hit.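 Values shown are percent growth following 48 h exposure of cells in 96-well plates to a single concentration of compound; below 10 was considered active.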 A number with no mark means an inactive call. Activity calls are given as the source filed them.

What all share (assay): NCI-60 one-dose screen, 48 h (100 = growth as untreated, 0 = no growth, -100 = all killed)
Conditions in all cases: 10 µM unless noted

Assay [1] deals with NCI-H23 lung.
The subject of assay [2] is NCI-H226 lung.
For assay [3], the system named is NCI-H322M lung.
The test system of assay [4] is HOP-62 NSCLC.
Assay [5] concerns NCI-H460 lung.
Assay [6] deals with HOP-92 NSCLC.
Assay [7] deals with NCI-H522 lung.
Assay [8] has as its system A549/ATCC NSCLC.
Assay [9] relates to 786-0 renal.
The subject of assay [10] is COLO 205 colon.
In assay [11] the test system is DU-145 prostate.
Assay [12] concerns K-562 leukemia.
In assay [13] the test system is MALME-3M melanoma.
The test system of assay [14] is MDA-MB-231 breast.
Assay [15] concerns RXF 393 renal.
Assay [16] relates to SF-268 CNS.
Assay [17] has as its system SF-295 CNS.
Assay [18] deals with SF-539 CNS.
In assay [19] the test system is UACC-257 melanoma.
For assay [20], the system named is M14 melanoma.

Turning to `CC(=O)NCC(=O)N1[C@@H]2CC[C@H]1c1ccc(Nc3ncc(C(F)(F)F)c(NC4CCC4)n3)cc12`, the growth in [1] was 27.9% [2.5 µM]; in assay [2], 42.8% [2.5 µM]; in assay [3], 14.2% [2.5 µM]; in assay [4] it was 23% [2.5 µM]; in assay [5], 16.3% [2.5 µM]; in [6], -1.13% [2.5 µM] (active). Further, the growth is 46.1% [2.5 µM] in assay [7]; 34% [2.5 µM] in assay [8]; 42.4% [2.5 µM] in [9]; -22.6% [2.5 µM] (active) in assay [10]; 41.7% [2.5 µM] in assay [11]; 44.8% [2.5 µM] in [12]. Besides, the growth in assay [13] is 46.3% [2.5 µM]; in assay [14] it was 38.1% [2.5 µM]; in [15], -12.8% [2.5 µM] (active); in assay [16] it was 38.6% [2.5 µM]; in [17] it was 60% [2.5 µM]; in assay [18] it was 11.2% [2.5 µM]. For the same compound, the values for the growth in assay [19] and in assay [20] were 59.8% [2.5 µM] and 26.9% [2.5 µM], respectively.

In the case of `CNC(=O)c1cnc(C)nc1-c1cc(C(C)(C)C)c(O)c(C(C)(C)C)c1`, the growth in [1] was 103%; in [2], 98.2%; in [3], 104%; in assay [4], 99.9%; in [5] it was 108%; in [6] it was 74%. The growth in assay [7] is 83.2%; in assay [8], 95.9%; in assay [9], 88.9%; in assay [10] it was 105%; in assay [11], 99.8%; in assay [12] it was 90.4%. For the same compound, the growth in assay [13] is 87.5%; in assay [14], 87.5%; in [15], 111%; in assay [16], 98%; in assay [17], 88.5%; in assay [18], 91.9%. Moreover, the figures for the growth in assay [19] and in [20] were 100% and 94.1%, respectively.

Regarding `O=C(c1ccc(F)c(F)c1Nc1ccc(I)cc1F)N1CC(O)([C@@H]2CCCCN2)C1`, the growth was 13.9% in assay [1]; 39.4% in [2]; 13.5% in assay [3]; 17.7% in [4]; 18.8% in assay [5]; -47.8% (active) in assay [6]. Also, the growth in [7] is 18.8%; in [8], 14.2%; in assay [9], 29.1%; in assay [10] it was -63.9% (active); in assay [11] it was 46.3%; in assay [12], -26.8% (active). For the same compound, the growth in assay [13] was -21.8% (active); in [14], 0.9% (active); in assay [15], -32.3% (active); in assay [16] it was 44.6%; in assay [17], 54.9%; in assay [18], 29.2%. In addition, the values for the growth in assay [19] and in assay [20] were -10.8% (active) and -30.6% (active), respectively.

For `CC(C)CC(=O)Nc1n[nH]c2c1CN(C(=O)C1CCN(C)CC1)C2(C)C`, the growth in assay [1] is 0.542% (active); in assay [2] it was 7.08% (active); in assay [3], 24.4%; in [4] it was -14.3% (active); in assay [5], 7.12% (active); in [6] it was -3.08% (active). Also, the growth was -27.9% (active) in assay [7]; 7.25% (active) in assay [8]; 3.99% (active) in assay [9]; -76.4% (active) in assay [10]; 15.2% in [11]; 11.1% in [12]. Further, the growth in assay [13] is 34.9%; in assay [14] it was 8.95% (active); in [15], -37.2% (active); in assay [16] it was 12.1%; in assay [17] it was 41.6%; in assay [18], -22.3% (active). For the same compound, the growth in [19] was 15.5%; in assay [20] it was 22.2%.

As to `C=CC(=O)Nc1cccc(Nc2nc(Nc3ccc(N4CCN(C(C)=O)CC4)cc3OC)ncc2C(F)(F)F)c1`, the growth in [1] was 26.7%; in [2], 26.8%; in assay [3], -28.9% (active); in assay [4] it was 27.6%; in assay [5], 9.55% (active); in assay [6], -18.1% (active). For the same compound, the growth in assay [7] is -12% (active); in [8], 5.15% (active); in assay [9] it was 8.43% (active); in [10], -37.4% (active); in assay [11], 16.7%; in [12], 18.7%. Further, the growth is 22.2% in [13]; 21.7% in assay [14]; -11.2% (active) in assay [15]; 24.1% in assay [16]; 39.5% in assay [17]; 18.6% in assay [18]. Besides, the growth is 24.5% in [19] and 16.9% in assay [20].

For `Cc1oc2c(C(=O)N/N=C\c3ccc(O)cc3O)c[nH]c2c1C`, the growth in assay [1] was 40.7%; in assay [2] it was 28.8%; in assay [3], 26.3%; in assay [4], 20.9%; in assay [5], 4.29% (active); in assay [6], 13.4%. Besides, the growth in [7] is 16.1%; in assay [8], 12.7%; in assay [9], 5.43% (active); in assay [10], 8.96% (active); in [11] it was -33.5% (active); in assay [12], 11.2%. The growth in assay [13] is 5.32% (active); in assay [14], 30.3%; in assay [15], 39.3%; in assay [16], 7.45% (active); in [17], 12.3%; in assay [18] it was 9.86% (active). Moreover, the growth is 17.8% in [19] and -13.8% (active) in assay [20].

On to `CNc1ncc2cc(-c3cc(NC(=O)NCCC(C)(C)C)c(F)cc3C)c(C)nc2n1`, for which the growth is 12.8% in assay [1]; 33.1% in assay [2]; 4.99% (active) in [3]; 5.28% (active) in assay [4]; 21.3% in assay [5]; -44.3% (active) in assay [6]. For the same compound, the growth in assay [7] was -5.5% (active); in [8], 12.2%; in assay [9] it was 29.8%; in [10], -34.5% (active); in assay [11], 32.6%; in assay [12] it was 3.92% (active). The growth in assay [13] is 1.23% (active); in [14], 1.7% (active); in assay [15], -23.3% (active); in assay [16], 26.5%; in assay [17], 25.5%; in [18], 27.5%. In addition, the growth is -10.3% (active) in assay [19] and -12.4% (active) in assay [20].

On to `Brc1ccc([I+]c2ccc(Br)cc2)cc1`, for which the growth in assay [1] is -9.33% (active); in assay [2], 45.9%; in [3] it was 48.1%; in [4] it was -83% (active); in assay [5], 18.6%; in assay [6], -6.41% (active). Besides, the growth in [7] is -35.7% (active); in assay [8] it was 40.5%; in assay [9] it was 27.7%; in assay [10], -28.7% (active); in [11], 52.6%; in [12] it was 9.03% (active). The growth is 35.7% in [13]; 15.1% in assay [14]; 40.6% in [15]; -56.7% (active) in [16]; 27.5% in [17]; 27.3% in assay [18]. For the same compound, the growth is 27% in assay [19] and 10.3% in assay [20].

The record behind these values is PubChem BioAssay (NCI).
